The values that follow come from PubChem BioAssay (Tox21).

Experiment [1] can be described thus: qHTS RealTime-Glo MT Cell Viability Assay in HEK293 cells - 16 hour (AID 1224872). Also: nearly all actives have a fitted effect of over 50% in size. Also: potency is read from the fitted curve at half-maximal effect. The procedure, abridged: (§1)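 Tox21 10K qHTS, HEK293, 600 cells/well, RealTime-Glo reagent co-dispensed with cells; 5 h preincubation, compound by pintool, 37 C, luminescence at 0–40 h.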
Experiment [2] in a line: qHTS RealTime-Glo MT Cell Viability Assay in HepG2 cells - 8 hour (AID 1224873). Also: nearly all actives have a fitted effect of over 55% in size. In outline: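 Real-time viability: cells seeded at 600 per well together with NanoLuc and cell-permeant prosubstrate, compounds added after 5 h incubation. Luminescence tracked at 0, 8, 16, 24, 32 and 40 h of exposure.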
Experiment [3] can be described thus: qHTS RealTime-Glo MT Cell Viability Assay in HEK293 cells - 40 hour (AID 1224874). Also: nearly all actives have a fitted effect of over 50% in size. Also: potency is read from the fitted curve at half-maximal effect. The settings on record: RealTime-Glo luminescence; max response: stronger effect = lower value. The procedure, abridged:
(§2)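 Luminescence readout at each listed time point; HEK293, 600 cells/well, RealTime-Glo MT reagent added with cells; compounds pinned (23 nL in DMSO) after 5 h at 37 C; continuous culture at 37 C.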

Experiment [4] is described as follows: A CellTox Green Cytotoxicity Assay to monitor cytotoxicity in HEK293 cells - 24 hour (AID 1224875). Also: series mostly up to about 77 µM; nearly all actives have a fitted effect of over 45% in size. In outline:
(§3)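 Read-out: fluorescence of a cell-impermeant cyanine dye staining DNA of dead cells, proportional to cytotoxicity. HEK293, 600 cells/well with reagent, compound (23 nL DMSO) added after 5 h; reads at 0, 8, 16, 24, 32, 40 h.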

Experiment [5] in a line: A CellTox Green Cytotoxicity Assay to monitor cytotoxicity in HepG2 cells - 16 hour (AID 1224876). Also: nearly all actives have a fitted effect of over 45% in size. In outline:
(§4)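 HepG2, 600 cells/well premixed w/ CellTox Green; 5 h settle, 37 C/5% CO2; pintool cpd add (DMSO); 37 C, 40 h; fluorescence read at 0, 8, 16, 24, 32, 40 h.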

Experiment [6] in a line: qHTS RealTime-Glo MT Cell Viability Assay in HepG2 cells - 32 hour (AID 1224877). Also: nearly all actives have a fitted effect of over 55% in size. In outline:
(§5)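 Cells + NanoLuc/prosubstrate dispensed (600 cells/well) → 5 h at 37 C/5% CO2 → compounds in DMSO transferred → 40 h incubation at 37 C, luminescence read at 0, 8, 16, 24, 32, 40 h.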

The nature of experiment [7]: A CellTox Green Cytotoxicity Assay to monitor cytotoxicity in HepG2 cells - 24 hour (AID 1224878). Also: nearly all actives have a fitted effect of over 45% in size. The procedure, abridged: as §4
The nature of experiment [8]: A CellTox Green Cytotoxicity Assay to monitor cytotoxicity in HepG2 cells - 40 hour (AID 1224879). Also: nearly all actives have a fitted effect of over 40% in size. Also: potency is read from the fitted curve at half-maximal effect. The procedure, abridged: as §4
Experiment [9] is described as follows: qHTS RealTime-Glo MT Cell Viability Assay in HEK293 cells - 0 hour (AID 1224880). Also: top concentration of the series differs between compounds; nearly all actives have a fitted effect of over 45% in size. In outline: as §2
The nature of experiment [10]: A CellTox Green Cytotoxicity Assay to monitor cytotoxicity in HEK293 cells - 32 hour (AID 1224881). Also: nearly all actives have a fitted effect of over 40% in size. In outline: as §3
Experiment [11] in a line: A CellTox Green Cytotoxicity Assay to monitor cytotoxicity in HepG2 cells - 32 hour (AID 1224883). Also: nearly all actives have a fitted effect of over 50% in size. In outline: as §4
Experiment [12] can be described thus: A CellTox Green Cytotoxicity Assay to monitor cytotoxicity in HEK293 cells - 8 hour (AID 1224884). Also: nearly all actives have a fitted effect of over 35% in size. The procedure, abridged: as §3
Experiment [13] can be described thus: qHTS RealTime-Glo MT Cell Viability Assay in HepG2 cells - 16 hour (AID 1224885). Also: nearly all actives have a fitted effect of over 50% in size. The procedure, abridged:
as §5

A short description of experiment [14]: qHTS RealTime-Glo MT Cell Viability Assay in HEK293 cells - 24 hour (AID 1224886). Also: nearly all actives have a fitted effect of over 50% in size. Also: potency is read from the fitted curve at half-maximal effect. In outline: as §1
A short description of experiment [15]: qHTS RealTime-Glo MT Cell Viability Assay in HEK293 cells - 8 hour (AID 1224887). Also: nearly all actives have a fitted effect of over 50% in size. Also: potency is read from the fitted curve at half-maximal effect. In outline: as §2
Experiment [16] in a line: A CellTox Green Cytotoxicity Assay to monitor cytotoxicity in HEK293 cells - 16 hour (AID 1224888). Also: nearly all actives have a fitted effect of over 35% in size. In outline: as §3
Experiment [17] is described as follows: qHTS RealTime-Glo MT Cell Viability Assay in HepG2 cells - 0 hour (AID 1224889). Also: nearly all actives have a fitted effect of over 50% in size. The procedure, abridged: as §5
Experiment [18] in a line: A CellTox Green Cytotoxicity Assay to monitor cytotoxicity in HepG2 cells - 8 hour (AID 1224890). Also: nearly all actives have a fitted effect of over 45% in size. The procedure, abridged:
as §4

A short description of experiment [19]: qHTS assay to identify small molecule antagonists of the estrogen receptor alpha (ER-alpha) signaling pathway using the BG1 cell line in the presence of 0.1 nM 17-beta-estradiol - cell viability counter screen (AID 1259241). Also: nearly all actives have a fitted effect of over 40% in size. In outline:
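Cytotoxicity counter-screen: live-cell protease activity measured by fluorescence (30 min reagent step) in the same wells. Cells were VM7Luc4E2 with endogenous ER-alpha and ERE-driven luciferase, treated 22 hr at 37C alongside 0.1 nM 17beta-estradiol final.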

A short description of experiment [20]: A CellTox Green Cytotoxicity Assay to monitor cytotoxicity in HepG2 cells - 0 hour (AID 1224882). Also: nearly all actives have a fitted effect of over 35% in size. In outline:
as §4

“And” between values parts separate entries of the source, which are not always exact repeats. Equal values may be shown once. Inconclusive results are not listed. Some structures have more than one record in an assay (separate samples or runs), and their calls can disagree. The source made the active and inactive calls. Calls follow the shape of the dose curve; as a rule, active = well fitted curve in the direction sought with a large enough effect in the repeat runs; inconclusive = weak or mixed curves; inactive = no such curve, though single readings can be large; an effect the other way counts as inactive or inconclusive.
% is scaled to controls: 0 for no effect and ±100 for the full control effect.

Turning to `Cc1ccc(C(=O)c2cc(O)c(O)c([N+](=O)[O-])c2)cc1`, the Potency entry in experiment [1], in experiment [2], in experiment [4], in experiment [5], in experiment [6] and in experiment [7] was “inactive” each time. Also, the Potency entry in experiment [9], in experiment [10], in experiment [11], in [12], in experiment [13] and in experiment [14] was “inactive” in each case. Also, the Potency entry in experiment [15], in experiment [16], in [17], in experiment [18] and in experiment [19] was “inactive” throughout. Further, the Potency was 49 µM (active) in experiment [3]; 49 µM (active) and inactive in experiment [8].
As for `CCCc1c(OCCCCc2nn[nH]n2)ccc(C(C)=O)c1O`, the Potency entry in [1], in experiment [2], in [4], in experiment [5], in experiment [6] and in experiment [7] was “inactive” throughout. Besides, the Potency entry in experiment [8], in experiment [9], in experiment [10], in [11], in [12] and in experiment [13] was “inactive” each time. Besides, the Potency entry in experiment [14], in experiment [15], in [16], in [17], in experiment [18] and in experiment [19] was “inactive” throughout. Also, the max response in [3] is 0.608% (inactive) and 1.1% (inactive).
With `CC(CCC(=O)O)(c1ccc(O)cc1)c1ccc(O)cc1`, the Potency entry in experiment [1], in [2], in [4], in [5], in [6] and in [7] was “inactive” each time. Moreover, the Potency result in experiment [8], in experiment [9], in [10], in [20], in experiment [12] and in experiment [13] was “inactive” throughout. In addition, the Potency result in experiment [14], in experiment [15], in experiment [16], in experiment [17], in [18] and in [19] was “inactive” in each case. Also, the max response in experiment [3] was -1.02% (inactive) and 0.133% (inactive).
For the compound `NNc1ccc(C(=O)O)cc1`, the Potency result in experiment [1], in experiment [2], in [4], in experiment [5], in experiment [6] and in [7] was “inactive” in each case. Besides, the Potency entry in [8], in experiment [9], in [10], in [11], in experiment [12] and in experiment [13] was “inactive” in each case. The Potency result in experiment [14], in experiment [15], in experiment [16], in experiment [17], in experiment [18] and in [19] was “inactive” in each case. The max response in [3] was 12.1% (inactive).
Consider `COC(C)COC(C)COC(C)CO` (stereo unspecified), for which the Potency result in [1], in experiment [2], in [4], in [5], in experiment [6] and in [7] was “inactive” each time. The Potency entry in experiment [8], in [9], in experiment [10], in [11], in [12] and in experiment [13] was “inactive” throughout. Moreover, the Potency result in [14], in experiment [15], in experiment [16], in [17] and in experiment [18] was “inactive” throughout. The max response in experiment [3] is 0.372% (inactive) and 18.3% (inactive).
Take `O=P(O)(O)O`: the Potency entry in experiment [1], in experiment [2], in experiment [4], in experiment [5], in experiment [6] and in [7] was “inactive” throughout. The Potency entry in experiment [8], in [9], in [10], in [11], in [12] and in experiment [13] was “inactive” each time. Also, the Potency entry in experiment [14], in experiment [15], in [16], in [17] and in experiment [18] was “inactive” in each case. Besides, in experiment [3], the max response was -1.49% (inactive) and 1.49% (inactive).
For `O=C(COc1ccc(Cl)cc1)N1CCN(Cc2ccc3c(c2)OCO3)CC1`, the Potency in [1] was 38.9 µM (active) and inactive; in experiment [3] it was 38.9 µM (active); in experiment [14], 38.9 µM (active); in experiment [15], 38.9 µM (active) and inactive. Moreover, the Potency entry in experiment [2], in experiment [4], in experiment [5], in [6], in experiment [7] and in [8] was “inactive” in each case. Moreover, the Potency entry in experiment [9], in experiment [10], in experiment [20], in experiment [12], in [13] and in experiment [16] was “inactive” in each case. For the same compound, the Potency result in [17] and in [18] was “inactive” throughout.
On to `CCCC(=O)O`, for which the Potency result in [1], in experiment [2], in experiment [4], in [5], in [6] and in [7] was “inactive” throughout. The Potency entry in [8], in experiment [9], in experiment [10], in experiment [20], in experiment [12] and in experiment [13] was “inactive” each time. Besides, the Potency entry in experiment [14], in experiment [15], in [16], in experiment [17], in experiment [18] and in experiment [19] was “inactive” throughout. Besides, in experiment [3], the max response was 23.6% (inactive) and 12.6% (inactive).
With `Nc1ccc(Nc2ccccc2)cc1`, the Potency in [1] was 43.2 µM (active); in [3] it was 48.5 µM (active); in experiment [14] it was 48.5 µM (active); in experiment [15], 21.6 µM (active) and 21.9 µM (active). Moreover, the Potency entry in experiment [2], in experiment [4], in experiment [5], in experiment [6], in experiment [7] and in [8] was “inactive” in each case. Moreover, the Potency result in experiment [9], in experiment [10], in experiment [20], in experiment [12], in experiment [13] and in experiment [16] was “inactive” throughout. Besides, the Potency entry in experiment [17], in experiment [18] and in experiment [19] was “inactive” throughout.
Take `COc1cc([C@@H]2c3cc4c(cc3[C@H](O)[C@H]3COC(=O)[C@H]23)OCO4)cc(OC)c1OC`: the Potency result in experiment [1], in [2], in experiment [4], in experiment [5], in experiment [6] and in [7] was “inactive” throughout. Also, the Potency result in experiment [8], in [9], in experiment [10], in experiment [20], in [11] and in experiment [12] was “inactive” in each case. Moreover, the Potency entry in experiment [13], in experiment [15], in [16], in experiment [17], in experiment [18] and in experiment [19] was “inactive” each time. In [3], the Potency was 0.0489 µM (active).
Take `CC(C)=CCC/C(C)=C\CO`: the Potency entry in experiment [1], in experiment [2], in experiment [4], in experiment [5], in experiment [6] and in experiment [7] was “inactive” each time. Besides, the Potency entry in experiment [8], in experiment [9], in [10], in experiment [20], in [11] and in [12] was “inactive” in each case. For the same compound, the Potency entry in [13], in experiment [14], in experiment [15], in experiment [16], in experiment [17] and in experiment [18] was “inactive” in each case. Further, the Potency entry in [19] was “inactive”. In addition, the max response in experiment [3] was 0.916% (inactive) and 13.7% (inactive).
As to `O=C(/C=C/c1ccccc1)OCc1ccccc1`, the Potency result in [1], in experiment [2], in experiment [4], in [5], in [6] and in [7] was “inactive” in each case. In addition, the Potency entry in [8], in experiment [9], in [10], in experiment [20], in [12] and in experiment [13] was “inactive” in each case. Besides, the Potency result in experiment [14], in [15], in [16], in [17], in experiment [18] and in experiment [19] was “inactive” each time. Further, the max response in experiment [3] was 1.15% (inactive) and -0.532% (inactive).
